Sampled rows, rich in hits. Any-hit rate of the full collection: about 3.1%.
ATG4B inhibitor = ATG4B (human) cysteine protease inhibition. ATG4B cleavage of LC3-PLA2, NBD-HPC fluorescence, 1 h. inhibition, % at 8.33 µM. actives 0.51% (n = 340,000). AID 504462; in the data active means inhibition above about 40%
Target sequence (Q9Y4P1 whole entry, looked up): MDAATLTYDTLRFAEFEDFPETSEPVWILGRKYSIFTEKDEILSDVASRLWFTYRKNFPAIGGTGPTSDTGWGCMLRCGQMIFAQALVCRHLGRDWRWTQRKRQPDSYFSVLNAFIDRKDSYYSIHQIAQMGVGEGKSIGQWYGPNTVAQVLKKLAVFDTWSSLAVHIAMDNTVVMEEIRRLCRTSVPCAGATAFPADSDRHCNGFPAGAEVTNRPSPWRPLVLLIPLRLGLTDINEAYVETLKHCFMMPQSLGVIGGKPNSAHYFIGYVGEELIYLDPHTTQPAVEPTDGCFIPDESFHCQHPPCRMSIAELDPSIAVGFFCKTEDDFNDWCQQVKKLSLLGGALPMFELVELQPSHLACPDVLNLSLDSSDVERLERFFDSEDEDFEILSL
SUMO Mot1 rescue = SUMOylation pathway inhibition by Mot1-301 growth rescue; S. cerevisiae Mot1-301 growth rescue, ATP luminescence, 38.5C; percent above DMSO median, 100 means doubled; AID 2716; growth rescue, % at 18.8 µM; actives 1% (n = 320,000);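 active means every valid replicate shows activation above 250% relative to neutral control wells; inactive means the rest, any valid replicate at or below 250%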;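 further: OY570 slx delta 5 strain wells were the positive control but not used for scaling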
NadD inh = NadD (S. aureus) enzyme inhibition; purified NadD enzyme, colorimetric absorbance read-out; inhibition, % at 20 µM; actives 0.78% (n = 360,000); AID 602399; in the data active means inhibition above about 26%
FAS TE block = inhibitors of human fatty acid synthase thioesterase domain. inhibition, % at 15 µM. actives 0.67% (n = 360,000). recombinant FAS-TE, OMFH fluorogenic substrate, fluorescence endpoint. P49327. AID 602261;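 active means compounds whose normalised, plate-corrected inhibition of enzyme fluorescence in the single-dose primary screen is 50% or more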;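 further: 0% = DMSO with enzyme and 100% = substrate without enzyme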
Calb FLC = C. albicans growth modulation with fluconazole; growth inhibition, % (test concentration not listed); C. albicans CaCi-2 (fluconazole-resistant clinical isolate) + fluconazole, Alamar Blue growth, 48 h; actives 0.57% (n = 300,000); AID 1979;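 active means growth inhibition above about 58% in most replicates, limit read from the data, passing the limit was not always enough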;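 further: all wells also contain fluconazole at 8 µg/ml as a sub-toxic cotreatment; 0% = median of DMSO wells and 100% = median of geldanamycin control wells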
* marks the source's active call; other numbers are inactive results; / = no result given; + = active, no number.

SMILES | ATG4B inhibitor | SUMO Mot1 rescue | NadD inh | FAS TE block | Calb FLC
Cc1onc(-c2ccccc2)c1C(=O)N/N=C(\N)COc1ccc(Cl)cc1 | -3 | -8 | 0 | 3 | 86*
Cc1cc2ccccn2c1C(=O)c1ccc([N+](=O)[O-])cc1[N+](=O)[O-] | -1 | 317* | 9 | 4 | 1
Cc1cccc(NC2=NC(=S)N(c3cccc(C(=O)O)c3)C23CCCCC3)c1 | -1 | 16 | 7 | -4 | 104*
Cc1ccc(OCCCC(=O)N(C)CC(=O)Nc2c(C)cccc2C)cc1 | / | / | -3 | -4 | /
CCc1cc(C(=O)NC2CCCc3c2cnn3-c2cccc(C)c2C)n(C)n1 (configuration not stated) | -1 | 9 | / | / | 91*
CCOc1ccc(NS(=O)(=O)c2ccc(C(=O)NCc3ccncc3)cc2)cc1 | 7 | 18 | -2 | 1 | 11
Cc1ccc(-c2nc3ccc(Cl)cc3c(=O)n2O)cc1 | 0 | 290 | 2 | -5 | 106*
CCCOc1ccc(NC(=O)CC2Nc3ccccc3NC2=O)cc1 (configuration not stated) | 2 | 571* | 0 | 0 | -2
COc1cccc(C(=O)Oc2c(CN3CCOCC3)cc(Cl)c3cccnc23)c1 | -1 | -5 | 11 | 13 | 104*
Cc1cccc([C@@H]2[C@@H]3C(=O)N(Cc4ccccc4)C(=O)[C@@H]3[C@]3(Cc4ccc(Cl)cc4)C(=O)N(c4ccc(Br)cc4)C(=O)N23)c1 | -8 | -5 | 25 | 90* | 15
COC(=O)Nc1ccc(S(=O)(=O)N2CCCC(C(=O)O)C2)cc1 (configuration not stated) | 0 | 14 | -6 | -7 | -12
Cc1ccc2nc(COc3ccc(Cl)cc3)cc(=O)n2c1 | 1 | 1 | 10 | 1 | 43
Cc1cccc(C(=O)Nc2nnc(-c3ccncc3)o2)c1 | -21 | 14 | -1 | -7 | 59
O=S1(=O)N[C@@H](Cc2ccccc2)COc2cc(N3CC[C@H](O)C3)ccc21 | / | / | 11 | -9 | /
Cc1ccc2[nH]c(O)c(N=NC(=O)c3ccc(NS(=O)(=O)c4cccs4)cc3)c2c1 | 5 | 0 | 43* | 4 | -4
COc1ccc(C)cc1Nc1n[n+](-c2ccccc2)c(-c2ccc(N(C)C)cc2)s1 | 14 | -15 | 10 | -126 | 105*
Oc1c(C(Nc2cccc(C(F)(F)F)c2)c2ccncc2)ccc2cccnc12 (configuration not stated) | 16 | -15 | 7 | 14 | 93*
O=C(C[n+]1cc(-c2ccc(Cl)cc2)n2c1CCC2)N1c2ccccc2Sc2ccccc21 | 1 | 12 | 12 | -1 | 107*
O=C(CSc1nc(-c2ccco2)cc(C(F)(F)F)n1)NCCc1ccccc1 | 12 | 12 | -3 | 12 | 98*
O=C(COc1cccc(C(F)(F)F)c1)N1CCN(c2ccc(O)cc2)CC1 | -9 | -7 | 7 | 5 | 15
CC(C)(C)C(=O)Nc1ccc(S(=O)(=O)c2ccc(NC(=O)C(C)(C)C)cc2)cc1 | -34 | 320* | -2 | 5 | -15
COc1ccc(OC)c(-c2csc(NC(=O)c3ccccc3F)n2)c1 | 17 | 10 | -6 | 29 | -13
COc1ccc(NC(=O)c2cccn(CC=C(C)C)c2=O)cc1 | -5 | 331* | 4 | 10 | 4
Cc1ccc(C2CC2C(=O)NNC(=S)Nc2cccc(Cl)c2)cc1 (configuration not stated) | 20 | 29 | 3 | 14 | 112*
O=C(Nc1ccc(Oc2ccccc2)cc1)c1ccc2sc([C@H]3C[C@H](O)[C@@H](CO)O3)nc2c1 | / | / | -17 | -3 | /
SMILES | ATG4B inhibitor | SUMO Mot1 rescue | NadD inh | FAS TE block | Calb FLC
CC1(C)CC(N2CCCC2)=CC(=[N+]2CCCC2)C1 | 0 | 9 | 11 | -11 | 120*
C/C(=N/NC(=O)c1ccccc1O)c1ccc(N2C(=O)C3CCCCC3C2=O)cc1 (configuration not stated) | 5 | -19 | 1 | -6 | 111*
Cc1cccc(N2CCN(c3nc(C)cc(C)c3C#N)CC2C)c1 (configuration not stated) | 4 | -14 | -2 | 32 | 90*
c1coc(-c2nc(-c3ccco3)c(-c3ccco3)nc2-c2ccco2)c1 | 39 | -12 | 46* | 20 | 43
C[C@H](CO)N1C[C@H](C)[C@@H](CN(C)Cc2ccccc2)Oc2c(NS(=O)(=O)c3cn(C)cn3)cccc2C1=O | -4 | 21 | 1 | -7 | /
CC(C(=O)Nc1ccccc1-c1ccccc1)N1CCN(C(=O)c2ccccc2)CC1 (configuration not stated) | 28 | 439 | -9 | 3 | 1
Cc1cccc(C(=O)NC2CCN(CC(=O)Nc3ccccc3Cl)CC2)c1 | -5 | -9 | -1 | 5 | 13
